# High-throughput results as filed in PubChem BioAssay.
# Compounds with a hit are over-represented: about 10% of the library has one in this group of screens.
# NIH3T3 tox – NIH 3T3 cell cytotoxicity | NIH 3T3 viability, CellTiter-Glo ATP luminescence, 48-72 h | Potency, µM (doses to about 96.7 µM), for inactives: top-dose activity change, negative = cytotoxicity, hits mostly inhibitors | hit rate 4.3% among 94,000 | AID 1345082; further: nearly all actives have a fitted effect of over 55% in size
#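 Cytotoxicity was measured by CellTiter-Glo ATP luminescence after 48 or 72 h compound exposure at 37 °C. Mouse NIH 3T3 fibroblasts were seeded at 400 cells/well and dosed by 23 nL pin transfer.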
# GPT2 inhibitor – GPT2 alanine aminotransferase inhibition; Potency, µM (series often up to 57.7 µM), for inactives: at the top dose activity change, negative = inhibition, actives largely listed as inhibitors; Recombinant GPT2, coupled pyruvate oxidase/HRP Amplex Red fluorescence; Q8TD30; AID 1671188; hit rate 0.25% among 100,000; further: nearly all actives have a fitted effect of over 60% in size
# Target sequence (Q8TD30 whole entry, looked up): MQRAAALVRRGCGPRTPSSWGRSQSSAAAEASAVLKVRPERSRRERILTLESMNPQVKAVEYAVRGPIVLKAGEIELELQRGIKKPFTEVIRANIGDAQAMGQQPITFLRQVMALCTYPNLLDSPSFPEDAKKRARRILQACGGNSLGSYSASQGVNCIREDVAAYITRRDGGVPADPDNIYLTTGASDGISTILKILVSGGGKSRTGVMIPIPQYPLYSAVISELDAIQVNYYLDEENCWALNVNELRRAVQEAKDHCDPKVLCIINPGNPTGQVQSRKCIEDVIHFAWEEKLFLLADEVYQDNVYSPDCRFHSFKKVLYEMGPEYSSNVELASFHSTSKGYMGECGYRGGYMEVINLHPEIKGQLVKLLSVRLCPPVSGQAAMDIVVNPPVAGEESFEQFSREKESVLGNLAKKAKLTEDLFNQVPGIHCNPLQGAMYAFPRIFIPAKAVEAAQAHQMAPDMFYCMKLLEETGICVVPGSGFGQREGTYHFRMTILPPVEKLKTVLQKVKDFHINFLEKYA
#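 Recombinant GPT2 (10ng/uL) with 250uM a-KG and 2mM L-alanine, 30 min at room temperature, in HEPES pH 7.5 buffer. Pyruvate detected by pyruvate oxidase/HRP/Amplex Red fluorescence after 30 min in the dark; AOA (50uM) as positive control.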
# HEK cytotox – kills HEK 293 cells | HEK 293 viability, ATP luminescence (CellTiter-Glo), 48-72 h | Potency, µM (highest dose often 115 µM), without a hit: top-dose activity change, negative = cytotoxicity, actives largely listed as inhibitors | hit rate 6.6% among 94,000 | AID 1345083; further: nearly all actives have a fitted effect of over 60% in size
#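 Pintool-delivered compounds were incubated with HEK 293 cells (250 cells/well) at 37 degree Celsius for 48 or 72 hr. ATP-dependent luminescence (CellTiter-Glo) then reported remaining viable cells.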
# Luciferase inh – Photinus pyralis luciferase inhibition. P08659. purified P. pyralis luciferase, luminescence, biochemical. Potency, µM (titrated, usually from 115 µM), hits mostly inhibitors. hit rate 2.5% among 76,000. AID 1347043; further: nearly all actives have a fitted effect of over 65% in size
#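 Biochemical qHTS: compound (6-point titration) added to 10uM D-luciferin plus 10uM ATP in Tris acetate pH 7.5 buffer with Mg, Tween-20 and BSA, then purified enzyme at 10nM; light output imaged.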
# hNpr1 antagonist – human Npr1 receptor antagonism; P16066; HEK293 hNpr1 GloSensor cGMP, ANP-stimulated luminescence; Potency, µM (highest dose often 46.3 µM), for the others: at the highest dose activity change, negative = inhibition, hits mostly inhibitors; hit rate 1.6% among 76,000; AID 1347048; calls by dose curve; further: nearly all actives have a fitted effect of over 60% in size
#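 Compound pre-incubated 30 min at room temperature on GloSensor-loaded HEK293 cells stably carrying hNpr1 and the pGS-40F cGMP biosensor. Stimulation uses hNppA at 0.1 nM final; luminescence is taken at baseline and 20 min post-agonist.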
# * marks the source's active call; other numbers are inactive results; i = inactive; ? = inconclusive; / = not tested or not shown; ! = not confirmed by another sample; [ ] = dose if it differs, or a comment. Unless noted, the call rests on the fitted dose curve; in most records, active means well fitted curve in the direction sought with a large enough effect; inconclusive means small, poorly fitted or top-dose-only effect, or another doubt; inactive means no such curve, though single readings can be large; an effect the other way counts as inactive or inconclusive. On the % scale 0 is the no-effect control and ±100 the full control effect; potency means the concentration at half of the fitted maximal effect.
SMILES,NIH3T3 tox,GPT2 inhibitor,HEK cytotox,Luciferase inh,hNpr1 antagonist
Cc1cc(C(=O)NCC2Cn3cccc3C(=O)N2CC(C)C)nn1C (centres undefined),-4%,-21%,-16%,i,-2%
C#CCN(C)Cc1nc(C2(O)CCN(C(=O)c3ccc(F)cc3)CC2)cs1,-13%[174 µM],-26%[88.5 µM],-6%[172 µM],i,-2%[70.6 µM]
Cc1ccc(-c2cccc(CN3CCCC3C(=O)NCc3ccccc3)c2)cc1Cl (centres undefined),45µM*,/,50µM*,/,/
CC(=O)N1CCC(N2C[C@@H]3C[C@H]2C(=O)N(Cc2ccc(OC(F)(F)F)cc2)c2ccccc2O3)CC1,?,4%,?,i,-1%
Cc1noc(C)c1[S+](=O)([O-])NC1CCN(c2nccc(Nc3ccccc3F)n2)CC1,?,i,?,/,/
CN1Cc2ccc(NCc3ccccc3)nc2C(C)(C(=O)NCc2cccnc2)C1 (centres undefined),?,-1%[88.5 µM],?,i,-8%[70.6 µM]
COc1ncccc1-c1ncc2c(n1)OCCN(c1cccc(C(F)(F)F)c1)C2=O,25µM*,-9%[88.5 µM],-16%[172 µM],i,1%[70.6 µM]
CCN1CC(CN(C)Cc2cn(-c3ccccc3C)nc2-c2ccc(OC)c(F)c2)CC1=O (centres undefined),?,-2%,22µM*,i,0%
CC(C)c1cc(C(=O)N2CCN(c3ncccc3C#N)CC2)n(C)n1,?,3%,-18%,i,6%
O=C(C1CCOCC1)N1CCc2c(n(Cc3ccccc3)n(-c3ccccc3)c2=O)C1,100µM*,-1%[88.5 µM],4%[172 µM],i,-1%[70.6 µM]
COCc1ccc2c(c1)c(OC(C)(C)C(=O)NC1CC1)nn2Cc1ccccc1,?,-16%[88.5 µM],?,i,1%[70.6 µM]
COc1ccc(C2Cn3nnc(-c4nc(C5CCCCC5)no4)c3CO2)cc1 (centres undefined),-8%,?,4%,i,?
CC(C)(Oc1nn(Cc2cccc(Cl)c2)c2ccccc12)C(=O)NCC[S+](C)(=O)[O-],?,i,?,i,?
O=C(c1ccccc1F)N1CCCC2(CC(c3cccc(C(F)(F)F)c3)=NO2)C1 (centres undefined),?,-1%,?,i,2%
O=C(Cc1ccccc1)N1CCCC2(CNc3ncccc3[S+](=O)([O-])N2)C1 (centres undefined),-30%,/,-24%,/,/
Cc1nn(-c2ccc(C(F)(F)F)cc2)c(C)c1[C@@H]1C=C[C@@H](NC(=O)NC(C)C)C1,?,?,35µM*,14µM*,?
O=C(Nc1cccc2ccccc12)O[C@@H]1CO[C@H]2[C@@H]1OC[C@@H]2NC(=O)c1ccco1,-15%[138 µM],-5%[88.5 µM],-19%[172 µM],i,-6%[70.6 µM]
Cc1csc(CN(C)C(=O)CC(c2ccccc2)c2ccc3c(c2)OCO3)n1 (centres undefined),-23%,4%,45µM*,32µM*,-31%
COc1cccc(Nc2cnc3ccc(-c4ccc(OC)c(OC)c4)nn23)c1,22µM*,-20%[88.5 µM],56µM*,i,-12%[70.6 µM]
COCCOc1ccc2c(n1)CCN(C(=O)c1ccc(OC)cc1)C2,-10%,0%,5%,i,2%
Cn1ncc2c(C(=O)NCCc3ccccn3)cc(-c3cccc(C(F)(F)F)c3)nc21,?,/,32µM*,/,/
Cc1cccc(N(C)c2ccc3nnc(-c4cc(C#N)ccn4)n3n2)c1,?,5%[88.5 µM],?,i,?
COc1cccc(N2C(=O)NC(=NC3CCCC3)C23CCN(Cc2ccccc2)C3)c1 (centres undefined),?,5%,89µM*,/,/
COc1ccc(-c2nccc3c(=O)cc(-c4cccnc4)oc23)cc1OC,22µM*,4%[88.5 µM],-7%[172 µM],i,0%[70.6 µM]
COc1ccccc1Nc1ccnc(N2CCC(NC(=O)c3ccc(Cl)nc3)CC2)n1,-21%,-12%,?,/,/
SMILES,NIH3T3 tox,GPT2 inhibitor,HEK cytotox,Luciferase inh,hNpr1 antagonist
Cc1noc(C)c1S(=O)(=O)N1CCOC[C@H](Oc2ccc(C(F)(F)F)cc2)C1,?,-9%[88.5 µM],63µM*,i,-21%[70.6 µM]
Cc1nn(-c2ccccc2)c(Oc2ccccc2F)c1CCC(=O)N1CCSCC1,?,?,35µM*,i,-17%
Cc1cc(C)n(CC(=O)N2CCCn3ccnc3C2c2ccccc2)n1 (centres undefined),-6%,4%,1%,i,-9%
O=C(C[C@@H]1CCNC[C@@H]1Cc1cc(-c2ccc(F)cc2)on1)NCc1ccc(F)cc1,40µM*,-3%[88.5 µM],79µM*,i,-4%[70.6 µM]
Cc1nc(C(=O)N2CCOc3c(O)cc(-c4cccc(Cl)c4)cc3C2)c(C)o1,?,-18%,40µM*,i,?
Cc1ccc(-c2noc([C@@H]3C[C@@H](O)CN3Cc3ccc(S(C)(=O)=O)cc3)n2)cc1F,?,1%[88.5 µM],?,71µM*,2%[70.6 µM]
Cn1ncc2c(C(=O)NC3CCc4ccccc43)cc(-c3cc(Cl)cc(Cl)c3)nc21 (centres undefined),-3%,/,0%,/,/
c1ccc2sc(N3CCN(Cc4cc5n(n4)CCCNC5)CC3)nc2c1,-20%,-39%,-14%,i,0%
COc1ccc(CN2CC3(CCN(S(=O)(=O)c4cc(F)ccc4F)CC3)C2=O)cc1,?,i,?,i,-17%
COCc1ccc2c(c1)c(OC(C)(C)C(=O)N1CC(O)C1)nn2Cc1cccnc1,79µM*,i,2%[172 µM],i,2%[70.6 µM]
COCCNC(=O)[C@@H]1Cc2cn(Cc3ccncc3)c3cccc(c23)[C@H](CC(C)C)N1,45µM*,5%[88.5 µM],45µM*,i,-3%[70.6 µM]
CCOc1ccccc1C(=O)NC1CCCN(c2cc(-c3ccc(Cl)cc3)[nH]n2)C1 (centres undefined),16µM*,i,20µM*,?,-16%
Cc1nn(-c2ccccc2)c2c1C(C)N(C1CCN(C(=O)c3cccc(Cl)c3)C1)C2=O (centres undefined),32µM*,/,22µM*,/,/
O=C(Nc1ccc2ncnc(N3CCCCC3)c2c1)c1cncc(Br)c1,-17%,1%,?,i,-25%
O=C(c1ccccc1)N1CCC2(CC1)CC(c1cccnc1)=NO2,-22%[138 µM],-1%[88.5 µM],?,i,1%[70.6 µM]
Cc1noc(C)c1[S+](=O)([O-])N1CCCC(c2nn(-c3cccc(Cl)c3)c(=O)[nH]2)C1 (centres undefined),-17%,i,-4%,i,-4%
COc1ccc(Cc2nc3nccc(-c4ccc5c(c4)OCCCO5)n3n2)cc1,?,2%,?,i,0%
Cc1ccc2nc([C@H]3CCN(C(=O)C4CC4)C3)[nH]c2c1,-27%[174 µM],-3%[88.5 µM],-14%[230 µM],i,0%[70.6 µM]
COc1ccccc1CN1CCC[C@H]1c1nc(-c2ccc(F)cn2)no1,-21%[174 µM],3%[88.5 µM],18µM*,i,4%[70.6 µM]
Clc1cc(NCc2ccccc2Cl)n2nccc2n1,20µM*,-12%[88.5 µM],?,i,?
O=C(CCC1CCCN(S(=O)(=O)c2ccccc2F)C1)NC1CCCCC1 (centres undefined),-25%,-5%,32µM*,i,?
CC(=O)NC(C)c1nnc2n1CCN(C(=O)c1ccccc1)C2 (centres undefined),-27%[138 µM],/,-9%[172 µM],/,/
